Tau FP inhib – qHTS for Inhibitors of Tau Fibril Formation, Fluorescence Polarization. K18 P301L tau heparin fibrillization, Alexa594 FP, 6 h. Potency, µM (series often up to 57.7 µM), usual class: inhibitors. 0.39% of 280,000 active. Microtubule-associated protein tau (Homo sapiens), P10636; also: nearly all actives have a fitted effect of over 55% in size
Target sequence (P10636 561-689 P618L limits assumed): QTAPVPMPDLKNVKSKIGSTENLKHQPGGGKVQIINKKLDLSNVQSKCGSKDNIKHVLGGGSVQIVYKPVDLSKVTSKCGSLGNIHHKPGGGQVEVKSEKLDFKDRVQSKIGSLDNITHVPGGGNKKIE
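Human K18 P301L fragment (15 uM unlabeled plus 0.24 uM Alexa 594-labeled) in 100 mM sodium acetate pH 7 with compound, aggregation induced by 20 uM heparin for 6 hr at 37 C. ThT (30 uM) added for 1 hr, then Alexa 594 FP read.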
Sfp inh – qHTS Assay for Inhibitors of Bacillus subtilis Sfp phosphopantetheinyl transferase (PPTase); 3.5% of 310,000 active; Potency, µM, actives largely listed as inhibitors; Biochemical Sfp PPTase activity, qHTS;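 also: the enzyme is Sfp with the accession as filed and its product quenches rhodamine fluorescence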
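Compounds were incubated with enzyme (final 15 nM) for 15 min at room temperature before substrate addition started the reaction. Fluorescence at 525 nm excitation, 598 nm emission was recorded immediately and after 30 minutes.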
G9a block – qHTS Assay for Inhibitors of Histone Lysine Methyltransferase G9a; AID 504332, 2011; Potency, µM (doses to about 102 µM), hits mostly inhibitors; 8.8% of 350,000 active; G9a H3K9 monomethylation, AlphaScreen, 2 h; also: nearly all actives have a fitted effect of over 75% in size
Target sequence (Q96KQ7 913-1193 limits assumed): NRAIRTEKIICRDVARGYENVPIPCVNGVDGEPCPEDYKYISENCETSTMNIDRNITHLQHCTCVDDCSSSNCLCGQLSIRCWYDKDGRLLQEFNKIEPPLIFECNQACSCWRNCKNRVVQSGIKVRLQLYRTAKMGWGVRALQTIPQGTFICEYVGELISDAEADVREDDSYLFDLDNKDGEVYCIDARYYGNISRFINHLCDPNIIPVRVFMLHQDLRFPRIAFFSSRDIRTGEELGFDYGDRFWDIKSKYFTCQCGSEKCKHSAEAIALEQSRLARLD
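Using a bead-based AlphaScreen, monomethylated H3K9 product from 2 h room-temperature reactions (G9a 20 nM, peptide 500 nM, SAM 20 uM) was detected with 0.5 ug/mL rabbit anti-H3K9me1 antibody.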
Tau ThT inhib – qHTS for Inhibitors of Tau Fibril Formation, Thioflavin T Binding; 2.1% of 270,000 active; recombinant tau K18 P301L, heparin-induced fibrillization, ThT fluorescence; Potency, µM (doses to about 57.4 µM), actives largely listed as inhibitors; also: nearly all actives have a fitted effect of over 55% in size
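Heparin-induced fibrillization of the P301L-mutant K18 repeat-domain fragment of human tau was followed by ThT binding in quantitative high-throughput format.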
Coupling enz – qHTS Assay for Inhibitors of Fructose-1,6-bisphosphate Aldolase from Giardia Lamblia: Coupling assay counterscreen | coupling enzyme system counterscreen, AmpLite Red fluorescence | activity change, negative = inhibition, % at 58.2 µM, hits read low | AID 2472, 2010 | 0.67% of 290,000 active; in the data active = activity change below about -30%
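Counterscreen lacking aldolase: glyceraldehyde-3-phosphate coupling-enzyme reagent preincubated 10 min at RT with compound (at 57.5 uM final), then substrate/coupling system with AmpLite Red added; fluorescence read at 525/598 nm after 20 min RT.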
Tau fluor cs – Counterscreen qHTS for Inhibitors of Tau Fibril Formation, Fluorescence Polarization; tau K18 P301L Alexa594 fluorescence, heparin fibrillization; Potency, µM (doses to about 57.7 µM); 0.93% of 280,000 active; AID 1463, 2008; also: nearly all actives have a fitted effect of over 55% in size
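Human tau K18 P301L (15 uM unlabeled, 0.24 uM Alexa 594-labeled) in 100 mM sodium acetate pH 7 with 20 uM heparin, 6 hr at 37 C. ThT 30 uM added, 1 hr ambient; Alexa 594 FP and total fluorescence read at 555/632 nm.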
Of the large screens only hits and unclear results are named; the others gave an inactive call; [ ] = dose if it differs, or a comment. Rows were chosen to be rich in hits. Some 11% of all compounds tested hit in one or more screens of this group. Unless noted, calls follow the shape of the dose curve; as a rule, active = well fitted curve in the direction sought with a large enough effect; inconclusive = small, poorly fitted or top-dose-only effect, or another doubt; inactive = no such curve, though single readings can be large; an effect the other way counts as inactive or inconclusive.

CCOC(=O)c1cc(C)sc1NC(=O)CN1CCN(C(=O)c2ccco2)CC1	none (no result: Tau FP inhib, Tau ThT inhib, Coupling enz, Tau fluor cs)
Cc1cc(C(C)(C)C)cc(C)c1COC(=O)c1cccnc1	none (no result: Tau FP inhib, Tau ThT inhib, Tau fluor cs)
COCCNC(=O)COc1ccc(OCCNC[C@@H](O)COc2ccccc2)cc1	none (no result: G9a block)
CC(C)Oc1ccc(C(=O)CCN2CCCCC2)cc1	G9a block 7.9µM, Tau ThT inhib inconclusive
Cc1cc(C(=O)CSc2nnc(CCC(N)=O)n2C)c(C)n1C1CC1	G9a block 50µM (no result: Tau FP inhib, Sfp inh, Tau ThT inhib, Coupling enz, Tau fluor cs)
CCOc1cc2c(cc1OCC)C(CC(=O)O)N(C(=O)Nc1ccccc1C(F)(F)F)CC2 (stereo unspecified)	none (no result: Sfp inh, Coupling enz)
CC(C)c1ccc(C(=O)NN2CCOCC2)cc1	none (no result: Tau FP inhib, Tau ThT inhib, Coupling enz, Tau fluor cs)
O=S(=O)(Nc1ccc(Br)cc1)c1ccc2nc(-c3ccccc3)[nH]c2c1	Tau FP inhib 16µM, Tau fluor cs inconclusive (no result: Sfp inh, Coupling enz)
Cc1cccc(NC(=O)c2ccccc2O)c1C	Coupling enz -32
CC(C)C(=O)Nc1nnc(SCc2cc(=O)n3ccccc3n2)s1	none (no result: Sfp inh, Coupling enz)
Cc1cc(NC(=O)CSc2nnc3c(C)cc4cc5c(cc4n23)OCO5)no1	G9a block 35µM
COc1ccc(NC(=O)CSc2nccn2-c2ccccc2)cc1	none
O=C(CSc1nccn1Cc1ccc2c(c1)OCO2)Nc1ccccc1F	none (no result: Sfp inh, Coupling enz)
CCCCc1c(O)nc(SCC(=O)c2ccccc2)n(-c2ccccc2)c1=O	Tau ThT inhib inconclusive (no result: G9a block)
O=C(/C=C/Nc1ccc(F)c(F)c1)c1cccs1	G9a block 45µM, Tau ThT inhib inconclusive
COc1ccc(NC(=O)C(=O)NCC(c2cccnc2)N2CCc3ccccc3C2)cc1 (stereo unspecified)	Tau FP inhib inconclusive, G9a block 14µM, Tau ThT inhib 14µM, Tau fluor cs inconclusive (no result: Sfp inh, Coupling enz)
COc1cccc(CNc2ccccn2)c1O	none (no result: Tau FP inhib, Tau ThT inhib, Tau fluor cs)
C=CCOc1ccc(/C=N/NC(=O)CN2CCCCC2)cc1OC	none (no result: Tau FP inhib, Tau ThT inhib, Tau fluor cs)
CCn1nc(C)cc1-c1nnc(Sc2ncc([N+](=O)[O-])s2)n1C	Sfp inh 45µM, G9a block 6.3µM (no result: Tau FP inhib, Tau ThT inhib, Tau fluor cs)
Cc1cccc(NC(=O)c2oc3ccccc3c2NC(=O)c2cc(=O)c3ccccc3o2)c1	none (no result: Sfp inh, Coupling enz)
CCOc1ccccc1N1CCN(C(=O)c2cc3cc(OC)ccc3[nH]2)CC1	G9a block 35µM (no result: Tau FP inhib, Tau ThT inhib, Tau fluor cs)
CCCCNc1nc(C)nc2c1nc(-c1ccccc1)n2CCN1CCCCC1	none (no result: G9a block)
CCCCN(CCCNC(=O)c1cc(Nc2ccc(OC)c(OC)c2)nc2ccccc12)Cc1ccccc1	G9a block 11µM, Tau ThT inhib inconclusive, Tau fluor cs 13µM[quencher] (no result: Sfp inh, Coupling enz)
O=c1cnc2cnc(Nc3ccccc3)nc2n1CCc1ccccc1	none (no result: Tau FP inhib, Tau ThT inhib, Tau fluor cs)
Cc1ccc2nc(C)c3c(c2c1)SCC3	none
COc1ccc(N/C(=C(/C(Cl)=C(Cl)Cl)[N+](=O)[O-])n2nnc3ccccc32)cc1OC	Tau FP inhib inconclusive, Sfp inh 20µM, G9a block 14.1µM, Tau ThT inhib 14.1µM, Tau fluor cs inconclusive
CC(N)(C(=O)O)c1cccc(CC(=O)O)c1 (stereo unspecified)	none (no result: Coupling enz)
O=CCCCC=O	none (no result: Tau FP inhib, Tau ThT inhib, Coupling enz, Tau fluor cs)
COC(=O)c1sc(N2C(=O)C(=O)/C(=C(/O)c3ccccc3)C2c2ccco2)nc1C (stereo unspecified)	G9a block 35µM
CCCN1C(=O)c2[nH]nc(-c3ccc(F)cc3)c2C1c1ccc(O)c(OCC)c1 (stereo unspecified)	none (no result: Sfp inh, Coupling enz)
Cc1cc(C)n(C(=O)CSc2nnc(SCC(=O)n3nc(C)cc3C)s2)n1	G9a block 79µM
CC(Nc1cccc2ccccc12)C(=O)N/N=C/c1ccc([N+](=O)[O-])cc1 (stereo unspecified)	Tau FP inhib inconclusive, Sfp inh 32µM, G9a block inconclusive, Tau ThT inhib inconclusive, Coupling enz -46, Tau fluor cs 7.9µM[quencher]
CCn1c(C)c(C)c2cc(C(=O)N3CCc4ccccc4C3)ccc21	G9a block 44.7µM (no result: Tau FP inhib, Tau ThT inhib, Tau fluor cs)
O=C(COc1ccccc1F)Nc1nnc(S(=O)(=O)N2CCCCCC2)s1	Tau ThT inhib 14µM (no result: Sfp inh, Coupling enz)
Cc1ccc2c(c1)C(=O)[C@@]1(O)CCN(c3ccccc3)C1=N2	Tau ThT inhib 20µM (no result: G9a block)
O=C(O)c1c2c(nc3ccc(S(=O)(=O)N4CCC(C(=O)NC5CCCCCC5)CC4)cc13)CCCC2	G9a block 40µM
CC(=O)c1ccc(Nc2nc3c(S(=O)(=O)c4ccccc4)nnn3c3ccc(Cl)cc23)cc1	Tau FP inhib inconclusive, Tau fluor cs inconclusive (no result: Sfp inh, Coupling enz)
NS(=O)(=O)c1ccc(NC(=S)N2CCC(Cc3ccccc3)CC2)cc1	Sfp inh 22µM, G9a block 14µM (no result: Tau FP inhib, Tau ThT inhib, Tau fluor cs)
CC1C/C(=C/c2ccco2)C(=O)/C(=C/c2ccco2)C1 (stereo unspecified)	Tau FP inhib inconclusive, Sfp inh inconclusive, G9a block 12.6µM, Tau ThT inhib 25.1µM
COc1ccc([N+](=O)[O-])c(S(=O)(=O)c2ccc(Cl)cc2)n1	Sfp inh inconclusive, G9a block 17.8µM, Tau ThT inhib inconclusive, Tau fluor cs inconclusive
CC1CCc2nc3ccc(S(=O)(=O)N4CCC(C(=O)N5CCCCCC5)CC4)cc3c(C(=O)O)c2C1 (stereo unspecified)	G9a block 45µM
COC(=O)c1ccc(Cl)cc1NC(=O)N1CC(C)Oc2ccccc21 (stereo unspecified)	none (no result: Sfp inh, Coupling enz)
CCn1cc(C(=O)N[C@@H](CCSC)C(=O)NCCCn2ccnc2)c(=O)c2cc3c(cc21)OCO3	none (no result: Tau FP inhib, Tau ThT inhib, Coupling enz, Tau fluor cs)
CC(C)c1ccc(S(=O)(=O)/N=C2/C=C(Sc3ncn[nH]3)C(=O)c3ccccc32)cc1	Sfp inh 2µM, G9a block 1.6µM, Coupling enz -92
C#CCOCCOCCOCCNc1nc(N2CCN(C(=O)Cn3cc(CC(C)O)nn3)CC2)nc(N2CCN(C(=O)[C@H]([C@@H](C)CC)n3cc(CCCN=C(N)N)nn3)CC2)n1 (stereo partly specified)	G9a block 50µM
Cc1nn2cc(-c3ccc(OC(C)C)cc3)nc2s1	Tau ThT inhib inconclusive, Tau fluor cs inconclusive (no result: Sfp inh, Coupling enz)
O=C(CCc1ccccc1)NCc1ccncc1	none (no result: Tau FP inhib, Tau ThT inhib, Tau fluor cs)
CN(C(=O)CC1C(=O)NCCN1Cc1c(F)cccc1Cl)C1CCOCC1 (stereo unspecified)	G9a block 45µM (no result: Tau FP inhib, Tau ThT inhib, Tau fluor cs)
CN(C)S(=O)(=O)c1ccc2c(c1)N(CC(=O)NCc1ccc(F)cc1)C(=O)CS2	none (no result: Sfp inh, Coupling enz)
COc1ccc(-n2c(NC(=O)c3ccco3)c(C#N)c3nc4ccccc4nc32)cc1	Sfp inh 35.5µM, Coupling enz -51.9
O=C(c1nc(-c2ccc(Cl)cc2)n2c1CCCCC2)N1CCN(c2ccc(F)cc2)CC1	G9a block inconclusive (no result: Sfp inh, Coupling enz)
O=C(CCCCn1c(=O)c2ccccc2n(Cc2cccc(Cl)c2)c1=O)NCc1ccc2c(c1)OCO2	none (no result: Sfp inh, Coupling enz)

Source: PubChem BioAssay
